Assay outcomes (PubChem)
Shown are actives, neighbours in structure and some others; about 17% of the full set was active somewhere.
TGFb inhibitor: qHTS for Inhibitors of TGF-b; HepG2 CAGA-GFP TGF-b/SMAD3 reporter, GFP fluorescence, 18 h; TGF-beta stimulated, 500 pg/mL final; Potency, µM (doses to about 46.1 µM), actives largely listed as inhibitors; actives 1.2% (n = 410,000); also: nearly all actives have a fitted effect of over 65% in size
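Cell-based qHTS in HEPG2 carrying a CAGA-GFP Smad reporter; compounds added before 500 pg/mL final TGF-beta, 18 h incubation at 37 degrees C, GFP fluorescence quantified per cell by imaging cytometry.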
DT40 TDP1 no CPT: qHTS for Inhibitors of human tyrosyl-DNA phosphodiesterase 1 (TDP1): qHTS in cells in absence of CPT; Potency, µM (top dose mostly 46.2 µM), most hits filed as inhibitors; DT40 Tdp1-/- hTDP1 cells, no CPT, ATP luminescence, 48 h; actives 15% (n = 420,000); AID 686978, 2013; also: nearly all actives have a fitted effect of over 55% in size
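Chicken DT40 Tdp1-/- cells stably complemented with human TDP1 were seeded at 400 cells/well with DMSO in place of 20 nM camptothecin. After compound pinning, cells grew at least 48 hr at 37 °C; viability read by CellTiter-Glo luminescence.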
DT40 TDP1 CPT: qHTS for Inhibitors of human tyrosyl-DNA phosphodiesterase 1 (TDP1): qHTS in cells in presence of CPT. chicken DT40 Tdp1-/-;hTDP1 cells + 20 nM CPT, ATP luminescence, 48 h. Potency, µM (top dose mostly 46.2 µM), hits mostly inhibitors. actives 12% (n = 420,000); also: nearly all actives have a fitted effect of over 55% in size
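Chicken DT40 Tdp1-/- cells stably complemented with human TDP1 were seeded at 400 cells/well in medium containing 20 nM camptothecin, exposed to pin-transferred compounds, and grown at 37 °C for at least 48 hr. Viability was read as ATP luminescence.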
HepG2 tox: qHTS for Inhibitors of TGF-b: Cytotox Counterscreen | HepG2 CAGA-GFP viability, ATP luminescence, 18 h | Potency, µM (top dose mostly 46.1 µM), hits mostly cytotoxic | actives 0.76% (n = 410,000)
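CellTiter-Glo luminescence gave cytotoxicity after 18 hours at 37 degrees C. The cells were HepG2 CAGA-GFP in 1% FBS DMEM, stimulated with 500 pg/mL TGF-beta after compound addition. %Activity was normalised to no-cell wells (complete cell-killing) and DMSO (no toxicity), and curves were fitted and classified.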
ATXN2 expr inh: Primary qHTS for Inhibitors of ATXN expression; HEK-293 ATXN2-luciferase reporter, luminescence, 24 h; Potency, µM (doses to about 57 µM), most hits filed as inhibitors; actives 0.72% (n = 360,000); AID 1745845, 2022; also: nearly all actives have a fitted effect of over 55% in size
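qHTS (up to 57 uM final) was run with 24 h compound exposure of reporter cells at 37 °C. Each well was multiplexed: SteadyGlo luminescence measured ATXN2-luciferase expression after a fluorogenic Gly-Phe-AFC viability readout (25 uM final).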
S2 tox: Viability Counterscreen for Primary qHTS for Inhibitors of ATXN expression; S2 cells (HEK-293 line with an ATXN2-luciferase reporter) viability, CellTiter-Fluor protease fluorescence, 24 h; Potency, µM (top dose mostly 56.7 µM), most hits filed as cytotoxic; actives 0.49% (n = 400,000); AID 651635, 2014; also: nearly all actives have a fitted effect of over 40% in size
Large screens that a line does not name were inactive. Calls follow the shape of the dose curve; as a rule, active = well fitted curve in the direction sought with a large enough effect; inconclusive = small, poorly fitted or top-dose-only effect, or another doubt; inactive = no such curve, though single readings can be large; an effect the other way counts as inactive or inconclusive.

CCN(CC)C(=O)c1ncn(Cc2ccccc2)c1C(=O)N(CC)CC	none
CN(C(=O)c1cccc(NC(=O)Cc2ccc(NC(=O)C3CCN(S(=O)(=O)c4cccc([N+](=O)[O-])c4)CC3)cc2)c1)C1CCCC1	DT40 TDP1 no CPT inconclusive, DT40 TDP1 CPT inconclusive
CCN(CC(=O)Nc1c(F)cccc1F)C(=O)CCNS(=O)(=O)c1ccc(C)c(C)c1	none
O=C(c1cccc(S(=O)(=O)N2CCc3ccccc32)c1)N1CCN(c2ccccc2)CC1	DT40 TDP1 no CPT 29µM, DT40 TDP1 CPT inconclusive
O=C(C=Cc1ccccc1)c1ccc([N+](=O)[O-])cc1	TGFb inhibitor inconclusive, DT40 TDP1 no CPT 18µM, DT40 TDP1 CPT inconclusive
O=c1[nH]c2cc3ccccc3cc2nc1-c1nnnn1Cc1ccccc1	DT40 TDP1 no CPT 23.1µM, DT40 TDP1 CPT inconclusive, S2 tox inconclusive (no result: TGFb inhibitor, HepG2 tox)
CC(C)N(C(=O)CSc1nnc(-c2ccc3c(c2)OCO3)n1C)C(C)C	none
CCCCCCSc1ccc([C@H]2N[C@@](CC(C)C)(C(=O)OC)[C@H]3C(=O)N(CC)C(=O)[C@@H]23)cc1	DT40 TDP1 no CPT 21µM, DT40 TDP1 CPT 21µM
CCN(CC(=O)NCc1cccs1)CC(=O)Nc1cccc(S(N)(=O)=O)c1	none
CC(=O)/C(C#N)=C1\NC(=O)C(Cc2ccccc2C)S1 (configuration not stated)	DT40 TDP1 no CPT 2.3µM, DT40 TDP1 CPT inconclusive (no result: S2 tox)
CC(C)NS(=O)(=O)c1ccc(NC(=O)C(C)OC(=O)CCC2CCCC2)cc1 (configuration not stated)	none
O=C(N[C@@H](c1ccccc1)[C@H](O)c1ccccc1)[C@@H]1CCCN1C(=O)OCc1ccccc1	S2 tox inconclusive
CCCCN(CC)CCCNC(=O)c1cc2c(=O)[nH]c3ccccc3c2s1	DT40 TDP1 no CPT 23µM, DT40 TDP1 CPT inconclusive
Cc1cc(O)c(N=Cc2cc3c(cc2[N+](=O)[O-])OCO3)cc1C	TGFb inhibitor inconclusive, DT40 TDP1 no CPT 21µM, DT40 TDP1 CPT inconclusive
CN1CCN(c2nc(-c3ccccc3C(F)(F)F)nc3ccccc23)CC1	none (no result: TGFb inhibitor, HepG2 tox, ATXN2 expr inh, S2 tox)
O=C(NC1CCCCC1)c1sc(=S)n2c1[nH]c(=O)c1ccccc12	TGFb inhibitor inconclusive, DT40 TDP1 no CPT 23µM, DT40 TDP1 CPT 16µM
COc1ccccc1-c1noc(-c2ccc(N3CCOCC3)c([N+](=O)[O-])c2)n1	DT40 TDP1 no CPT 13µM, DT40 TDP1 CPT 21µM
O=C(c1cc(F)c(F)cc1Cl)N1CCN(S(=O)(=O)c2cccs2)CC1	none
COc1ccc(-c2noc(CSc3nnc(C)n3-c3ccc(C)cc3)n2)cc1	DT40 TDP1 no CPT inconclusive, DT40 TDP1 CPT inconclusive (no result: ATXN2 expr inh, S2 tox)
CCS(=O)(=O)N1CCc2cc(C(=O)N3CCN(c4ccc(OC)cc4)CC3)ccc21	TGFb inhibitor inconclusive, DT40 TDP1 no CPT inconclusive, DT40 TDP1 CPT inconclusive
COc1ccc(/C=N/NC(=O)c2[nH]c3ccc(Cl)cc3c2-c2ccccc2)c(C(=O)O)c1OC	TGFb inhibitor inconclusive, DT40 TDP1 no CPT inconclusive, ATXN2 expr inh inconclusive (no result: S2 tox)
CCOc1ccc(NC(=O)CN(C)C(=O)c2ccc(N3CCCCC3)c([N+](=O)[O-])c2)cc1OCC	DT40 TDP1 no CPT inconclusive, DT40 TDP1 CPT inconclusive, S2 tox inconclusive
CCOC(=O)C1(C)NC(c2ccco2)C2C(=O)N(CC)C(=O)C21 (configuration not stated)	none (no result: ATXN2 expr inh)
COc1ccccc1CNC(=O)c1ccc(N2CCCC2)c(NC(=O)NCc2ccc(F)cc2)c1	DT40 TDP1 CPT inconclusive
Cc1cc(NC(=O)C2CCN(S(=O)(=O)c3cccs3)CC2)no1	TGFb inhibitor inconclusive, DT40 TDP1 no CPT inconclusive
COc1ccc(CCN2CCC(CNC(=O)c3cnn(-c4cccc(Cl)c4)c3C3CCN(C(=O)OC(C)(C)C)CC3)CC2)cc1	DT40 TDP1 no CPT 8.2µM, DT40 TDP1 CPT 8.2µM (no result: ATXN2 expr inh, S2 tox)
CC(C)C[C@H]1CN([C@@H](Cc2ccccc2)CN2CCC[C@@H]2CN2C(=O)C(=O)NC[C@@H]2Cc2ccc(O)cc2)C(=O)C(=O)N1CC1CCCCC1	DT40 TDP1 no CPT inconclusive
OCC1(CO)COC(C(Cl)(Cl)Cl)OC1	none (no result: TGFb inhibitor, HepG2 tox, ATXN2 expr inh, S2 tox)
N=c1n(CC(=O)c2ccc([N+](=O)[O-])cc2)c2ccccc2n1Cc1ccccc1	DT40 TDP1 no CPT 5.8µM, DT40 TDP1 CPT 7.3µM, ATXN2 expr inh inconclusive, S2 tox inconclusive
CC(C)[C@H]1COCCS(=O)(=O)N1Cc1cccc(Cl)c1	TGFb inhibitor inconclusive, DT40 TDP1 no CPT 11µM, DT40 TDP1 CPT inconclusive
CC(=O)Nc1ccc(NC(=O)CCC(=O)c2ccc(C)cc2)cc1	none
Cc1ccccc1OCC(=O)N/N=C/c1ccc([N+](=O)[O-])o1	TGFb inhibitor 18µM, DT40 TDP1 no CPT 8.2µM, DT40 TDP1 CPT 10µM, S2 tox inconclusive (no result: ATXN2 expr inh)
COc1ccc(/C(N)=N/OC(=O)c2ccc(OC)c([N+](=O)[O-])c2)cc1OC	DT40 TDP1 no CPT 11.6µM, DT40 TDP1 CPT inconclusive, ATXN2 expr inh inconclusive, S2 tox inconclusive
CCC12CN3CC(C)(CN(C1)C3c1ccccc1C)C2=O (configuration not stated)	none
COc1ccc(CNC(=O)C(C(C)C)N2Cc3ccccc3C2=O)cc1 (configuration not stated)	none (no result: ATXN2 expr inh, S2 tox)
O=C(NCCN1CCN(Cc2ccccc2)CC1)C1c2ccccc2C(=O)N2CCc3ccccc3C12 (configuration not stated)	S2 tox inconclusive
COc1ccc(NC(=O)C(c2cccc3ccccc23)n2c(=O)c(-c3ccco3)nc3ccccc32)cc1 (configuration not stated)	DT40 TDP1 CPT inconclusive (no result: TGFb inhibitor, HepG2 tox, ATXN2 expr inh, S2 tox)
CC(=O)c1ccc(NC(=O)C(C)OC(=O)C2CCN(c3ccc(C(F)(F)F)cn3)CC2)cc1 (configuration not stated)	DT40 TDP1 no CPT inconclusive
COc1cc2ccccc2cc1C(=O)OCc1nc2ccsc2c(=O)[nH]1	DT40 TDP1 no CPT inconclusive, DT40 TDP1 CPT 5.8µM, S2 tox inconclusive
CCOC(=O)N1CCN(C(=O)COc2cc(=O)n(C)c3ccccc23)CC1	none
CCOc1ccc(S(=O)(=O)Nc2cccc(C(=O)N3CCN(c4cccc(OC)c4)CC3)c2)cc1	DT40 TDP1 no CPT 18µM, DT40 TDP1 CPT 23µM
Cc1cccc(NC(=O)CN2C(=O)S/C(=C\c3cc(C)n(C)c3C)C2=O)c1	TGFb inhibitor inconclusive, DT40 TDP1 no CPT 18µM
